In PubChem BioAssay (NCI):
About 83,000 compounds went through this panel and 20% of them were active in at least one assay; those are over-represented in the sample as a whole.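 Cells were grown in 96-well plates and exposed to the test compound at a single concentration for 48 hours; results are reported as percent growth, with values below 10 considered active.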 Calls of active or inactive are those of the source.

Experiments:
Assay in all cases: NCI-60 one-dose screen, 48 h (100 = growth as untreated, 0 = no growth, -100 = all killed)
Details in all cases: 10 µM unless noted
[1] = test system: SNB-75 CNS
[2] = test system: SNB-19 CNS
[3] = test system: U251 CNS
[4] = test system: SK-MEL-5 melanoma
[5] = test system: UACC-62 melanoma
[6] = test system: LOX IMVI melanoma
[7] = test system: SK-MEL-28 melanoma
[8] = test system: EKVX NSCLC
[9] = test system: SN12C renal
[10] = test system: UO-31 renal
[11] = test system: TK-10 renal
[12] = test system: ACHN renal
[13] = test system: CAKI-1 renal
[14] = test system: A498 renal
[15] = test system: CCRF-CEM leukemia
[16] = test system: MOLT-4 leukemia
[17] = test system: SR leukemia
[18] = test system: PC-3 prostate
[19] = test system: SK-MEL-2 melanoma

Measured: growth

Clc1ccc([C@@H]2C[C@@H]3Cc4cc(Br)c5ccccc5c4N2O3)c(Cl)c1
inactive: [1] 56.2% | [2] 83.8% | [3] 60.6% | [4] 93.8% | [5] 62.8% | [6] 72.1% | [7] 69.9% | [8] 108% | [9] 96.8% | [10] 64% | [11] 90.2% | [12] 81.6% | [13] 73.6% | [14] 87% | [15] 66.5% | [16] 78% | [17] 20.8%

c1csc([C@@H]2C[C@@H]3Cc4ccc5ccccc5c4N2O3)c1
inactive: [1] 87.1% | [2] 97.5% | [3] 96.8% | [4] 101% | [5] 79.7% | [6] 98.9% | [7] 103% | [8] 78.8% | [9] 94.3% | [10] 70.2% | [11] 88.7% | [12] 107% | [13] 82.2% | [14] 79.8% | [15] 75.8% | [16] 78.3% | [17] 95.1%

CCC(O)C(C)(C)C (stereo not drawn)
inactive: [1] 108% | [2] 109% | [18] 108% | [5] 104% | [6] 93% | [19] 129% | [8] 99% | [9] 101% | [10] 101% | [11] 98.8% | [12] 110% | [13] 94.3% | [14] 96.3% | [15] 116% | [16] 111% | [17] 110%

N=C(N)/N=C(\CCc1nc2ccccc2[nH]1)c1nc2ccccc2[nH]1
inactive: [1] 82.5% | [2] 93.6% | [3] 103% | [4] 98% | [5] 82.2% | [6] 85.4% | [7] 100% | [8] 92.7% | [9] 85.6% | [10] 67.6% | [11] 105% | [12] 92.3% | [13] 93.6% | [14] 111% | [15] 99.5% | [16] 107% | [17] 83.9%

CC(=O)c1nc2ccccc2n1CCn1cc(CC(N)C(=O)O)c2ccccc21 (stereo not drawn)
inactive: [1] 74.7% | [2] 92.6% | [3] 102% | [4] 96.1% | [5] 79.5% | [6] 89.4% | [7] 109% | [8] 82.4% | [9] 93.7% | [10] 69.4% | [11] 102% | [12] 96.9% | [13] 95.9% | [14] 116% | [15] 82.9% | [16] 83.9% | [17] 90.7%

COc1ccc(OC)c2c1[nH]c(=O)c1c3ccccc3cn21
active: [1] -77.2% | [2] -48.4% | [3] -97% | [4] -98.8% | [5] -100% | [6] -84.8% | [7] -83.8% | [19] -56.8% | [8] -43.4% | [9] -92.9% | [10] -81.4% | [11] -83.4% | [12] -84.6% | [15] -48.7% | [16] -15.7% | [17] -6.08%
inactive: [14] 51.1%

Oc1ccccc1C=Nc1ccccc1N=Cc1ccccc1O.[Cu+2]
inactive: [1] 47.9% | [2] 91.7% | [3] 61.8% | [4] 24.1% | [5] 43.9% | [6] 47.6% | [7] 85.1% | [8] 67.1% | [9] 60.3% | [10] 24% | [11] 84.1% | [12] 57.3% | [13] 68.6% | [14] 92.8% | [15] 27.9% | [17] 66.3%
active: [16] 3.28%
